Screens deposited in PubChem by National Center for Advancing Translational Sciences (NCATS).
BRCA1 expr act: activators of BRCA1 expression | 1.1% of 380,000 active | Potency, µM (doses to about 46.1 µM), without a hit: at the highest dose activation, most hits filed as activators | MCF7-BRCA1-FFLuc reporter, luminescence, 48 h; response scale: scaled: vehicle 0%, 10 µM genistein 100%; further: potency means the concentration at half of the fitted maximal effect; nearly all actives have a fitted effect of over 80% in size
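Luminescence from a BRCA1-driven firefly luciferase in MCF7 cells was the read-out, taken 15 min after substrate addition following 48 h compound exposure at 37 °C. Data were normalized to a 10 microM genistein control and DMSO vehicle.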
Giardia kill: kills Giardia lamblia | Giardia lamblia trophozoite viability | activity change, % at 7.66 µM, hits read low | 0.15% of 340,000 active | AID 540267; in the data active means activity change below about -80%; inconclusive means between about -30% and that limit;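 further: parasites exposed to compound for two days anaerobically before the ATP read; on the % scale 0 is the no-effect control and ±100 the full control effect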
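Giardia trophozoites, 100 cells per well, were exposed to compounds for 48 hrs at 37 deg C under anaerobic conditions; viability was then read as ATP content by bioluminescence after 15-30 min at room temperature.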
ELG1 repair inh: ELG1-dependent DNA repair inhibition | HEK293T ELG1-luciferase reporter, luminescence, 16 h; DNA damage induced by 5-fluorouridine | Potency, µM (top dose mostly 46.1 µM), inactives show at the top dose activity change, negative = inhibition, usual class: inhibitors | 2.3% of 330,000 active | AID 504467; further: potency means the concentration at half of the fitted maximal effect; on the % scale 0 is the no-effect control and ±100 the full control effect; nearly all actives have a fitted effect of over 55% in size
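HEK293T cells expressing luciferase-tagged ELG1 (2,000/well) received 5-Fluorouridine plus compound or DMSO for 16 hr at 37 °C. Luciferase was read by ONE-Glo luminescence after 30 min at room temperature.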
VP16 counter: counter-screen for ROR gamma inhibitors: Gal4-VP16 reporter; 3.5% of 310,000 active; Potency, µM (highest dose often 53.6 µM), for the others: top-dose activity, negative = inhibition, actives largely listed as inhibitors; Drosophila S2 Gal4-VP16 UAS-luciferase, luminescence, 20 h;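 further: Gal4-VP16 expression switched on by copper sulfate through the metallothionein promoter; potency means the concentration at half of the fitted maximal effect; on the % scale 0 is the no-effect control and ±100 the full control effect; nearly all actives have a fitted effect of over 50% in size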
RORg inh: blocks mouse ROR gamma transcriptional activity. Drosophila S2 Gal4-RORgamma UAS-luciferase reporter, 20 h. Potency, µM (series often up to 53.6 µM), for the others: at the highest dose activity change, negative = inhibition, actives largely listed as inhibitors. 5.4% of 310,000 active. AID 2551; further: potency means the concentration at half of the fitted maximal effect; on the % scale 0 is the no-effect control and ±100 the full control effect; nearly all actives have a fitted effect of over 60% in size
Target sequence (P51450 whole entry, looked up, the tested form may be a part): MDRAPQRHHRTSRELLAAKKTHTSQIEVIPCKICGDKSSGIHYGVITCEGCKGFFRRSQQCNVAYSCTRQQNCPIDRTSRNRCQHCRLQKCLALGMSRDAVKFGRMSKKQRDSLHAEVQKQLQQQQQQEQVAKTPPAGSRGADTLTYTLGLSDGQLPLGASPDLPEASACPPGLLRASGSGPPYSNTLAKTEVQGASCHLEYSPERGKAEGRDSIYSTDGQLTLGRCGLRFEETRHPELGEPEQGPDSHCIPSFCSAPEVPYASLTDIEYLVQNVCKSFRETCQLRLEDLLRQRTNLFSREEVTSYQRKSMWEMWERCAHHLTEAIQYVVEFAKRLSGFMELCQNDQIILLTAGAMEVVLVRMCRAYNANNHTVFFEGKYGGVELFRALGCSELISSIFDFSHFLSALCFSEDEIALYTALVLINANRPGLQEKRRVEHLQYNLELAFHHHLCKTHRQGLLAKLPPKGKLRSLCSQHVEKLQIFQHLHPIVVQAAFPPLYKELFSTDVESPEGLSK
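In this cell-based reporter format, copper sulfate (700 uM final) drives Gal4–ROR gamma fusion expression from a metallothionein promoter in Drosophila Schneider cells; compounds preincubated 1 hr, reporter read after 20 hr at ambient temperature.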
p53 reactivation: re-activators of mutant p53. H1299 p53-A138V BP100-luciferase reporter, luminescence, 24 h. Potency, µM (top dose mostly 92.2 µM), for inactives: at the highest dose activity change, positive = activation, usual class: activators. 0.063% of 320,000 active. AID 504706; further: potency means the concentration at half of the fitted maximal effect; % of control where 0% means no effect; nearly all actives have a fitted effect of over 45% in size
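H1299 (p53-null), stable ts p53-A138V + BP100-Luc; 1000 cells/well, Opti-MEM/10% FBS; cpd 4 pt, 1:5; 24 h, 37 deg C, 5% CO2; detection reagent 10 min RT; luminescence.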
* hit, by the source's call; ? = inconclusive; nt = not tested or not shown; [ ] = remark or other dose. Shown are actives, neighbours in structure and some others; about 7.6% of the full set was active somewhere. Unless noted, the call rests on the fitted dose curve; in most records, active means well fitted curve in the direction sought with a large enough effect; inconclusive means small, poorly fitted or top-dose-only effect, or another doubt; inactive means no such curve, though single readings can be large; an effect the other way counts as inactive or inconclusive.

SMILES | BRCA1 expr act | Giardia kill | ELG1 repair inh | VP16 counter | RORg inh | p53 reactivation
Cc1ccc(/C=N/Nc2ccc3c(C(F)(F)F)cc(C(F)(F)F)nc3n2)cc1 | -23% | -10 | 2% | 0% | -30% | -8%
Cn1c2ccccc2c2ncn(CCC3=CCCCC3)c(=O)c21 | 10µM* | -4 | ? | 6% | 32% | ?
CC(C)CN1CN(Cc2ccccc2)CNC1=S | -15% | -24 | 11% | 5.6µM* | 4µM* | 0%
CCOc1ccccc1N1CN(C2CCCCC2)CNC1=S | 10% | -3 | -7% | 14µM* | 3.2µM* | -1%
Cc1noc(C)c1COc1ccccc1C(=O)N1CCN(c2cccc(Cl)c2)CC1 | -40% | 17 | 9.2µM* | nt | nt | -6%
O=C(NCc1cccs1)c1csc2c1CCCCC2 | 63% | 13 | 18% | 12% | 21% | -3%
O=C(/C=C/Nc1ccc(Br)cc1F)c1ccco1 | -39% | ? | ? | 7.9µM* | 7.1µM* | -6%
Cc1ccc(OCCn2cc(/C(N)=N/O)c3ccccc32)cc1C | -29% | 3 | -12% | -29% | -39% | -10%
COc1ccc(/C=N/NC(=O)c2ccc3c(c2)OCCO3)cc1[N+](=O)[O-] | 10% | 11 | 13% | -1% | 20% | 12%
O=C(NC(=S)NC1CCCc2ccccc21)c1ccc(F)cc1 (stereo not given) | -21% | 5 | ? | 16µM* | 8.9µM* | 3%
Cn1cccc1/C=N/NC(=O)c1sc2cc(Cl)ccc2c1Cl | nt | nt | 16% | 0.56µM* | 0.71µM* | 1%
OC[C@@H]1CN(Cc2ccco2)C[C@H](n2cnc3c(NC4CCCC4)ncnc32)O1 | 12% | nt | nt | nt | nt | nt
CN(C)c1ccc(-c2nc(NCc3cccnc3)c3ccccc3n2)cc1 | nt | nt | nt | 14µM* | ? | nt
CC1=NN(C(=O)COc2cc(C)ccc2C(C)C)C(O)(c2ccccc2)C1 (stereo not given) | -33% | 1 | 21µM* | 18µM* | 11µM* | 1%
COc1ccc(C(=O)c2c(C)c3ccccc3n2CC(O)CNC(C)C)cc1 (stereo not given) | -16% | -19 | -24% | 20µM* | 7.9µM* | -14%
Cc1ccc(C(=O)N2CCCC(CCC(=O)N3CCN(c4ccccn4)CC3)C2)cc1C (stereo not given) | -21% | -5 | 12µM* | -1% | 23% | -1%
Cc1ccc(C(=O)NC(=S)Nc2ccccc2N2CCOCC2)cc1C | -59% | 12 | 6% | 7.9µM* | 4.5µM* | -1%
CN(C)c1ccc(-c2cc(Nc3ccc(F)cc3)ncn2)cc1 | nt | nt | nt | ? | 5% | nt
CCN(CC)CCNC(=O)C1(O)c2cc(Br)ccc2NC(=O)N1c1cccc(OC)c1 (stereo not given) | 2% | 19 | 3% | 0% | 6% | 1%
O=C(C1CC1)N1CCC(C(O)(c2ccccc2)c2ccccc2)CC1 | -2% | 6 | 6% | -9% | 22% | 3%
CCn1c(-c2ccc(C)cc2)n[nH]c1=S | 0% | -23 | 8% | 11µM* | 8.9µM* | 10%
CC(=O)Nc1cccc(NC(=S)Nc2cccc(Cl)c2Cl)c1 | 15% | 18 | 1% | -1% | 15% | 7%
COc1cc(/C=N/NC(=O)C23CC4CC(CC(C4)C2)C3)cc(Br)c1O | -13% | 15 | 1% | 4% | 8% | -5%
COC(=O)c1ccc(/C=C/c2ccc3cccc(OC)c3n2)cc1 | -15% | -14 | ? | 0% | -44% | -1%
Cc1cc(=O)oc2cc(NC(=O)c3cc4ccccc4o3)ccc12 | nt | nt | ? | -5% | 37% | 28%
CCc1ccccc1NC(=S)N(CCN(C)C)Cc1cccs1 | -10% | -6 | ? | 2%[10 µM] | 11µM* | 7%
Fc1ccccc1-n1c(-c2ccc3ccccc3n2)n[nH]c1=S | 0% | -12 | 0% | ? | 1.4µM* | -10%
O=C(Cc1c(F)cccc1Cl)Nc1cc(S(=O)(=O)N2CCCCC2)ccc1N1CCOCC1 | -18% | 19 | 18µM* | 1% | -1% | -3%
